± gives the standard deviation of the averaged measurements.
The compounds below were run on HCC1569 (assay: cell number relative to DMSO (% of DMSO); higher = more cells (less growth inhibition / toxicity)). Conditions: concentration: 10 µM; 24 h.
Summary of the method: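 Compounds were applied at 10 µM for 24 h at 37 °C, in triplicate, to HCC1569 and TDF cells. The cells were then fixed and stained for H1.0, and nuclei were counterstained with DAPI. Nuclear H1.0 intensity or cell number is reported relative to the plate control as a percent, taking the median of replicates. Smoothing for positional effects was applied to HCC1569 values only.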
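Further: TDF denotes transformed human dermal fibroblasts of mesenchymal origin.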

Row | SMILES | cell number
1 | CN(C)CCCSc1ccccc1NC(=O)C=Cc1ccccc1 [Cinanserin] | 103
2 | COc1cc2c(cc1OC)-c1cc(=Nc3c(C)cc(C)cc3C)n(C)c(=O)n1CC2.Cl [Trequinsin.HCl] | 102
3 | NC(N)=NC(=O)c1nc(Cl)c(N2CCCCCC2)nc1N [5-(N,N-hexamethylene)amiloride] | 96
4 | COc1ccc(C2CNC(=O)C2)cc1OC1CCCC1 (stereo not drawn) [Rolipram] | 101 ± 1.8
5 | N[C@@H](Cc1ccc(O)c(O)c1)C(=O)O [L-3,4-Dihydroxyphenylalanine] | 100
6 | O=c1cc(-c2ccccc2)oc2cc(O)ccc12 [7-Hydroxyflavone] | 103
7 | O=C(O)[C@H]1C[C@H](C(=O)O)N1 (relative stereo) [trans-Azetidine-2,4-dicarboxylic acid] | 95.1
8 | CCOC(=O)C1=C(C)NC(=S)NC1c1cccc(O)c1 (stereo not drawn) [Monastrol] | 99.8
9 | CCOC(=O)Nc1ccc(NCc2ccc(F)cc2)nc1N.O=C(O)C=CC(=O)O [Flupirtine maleate] | 97.3
10 | CCCCC(C)(O)CC=CC1C(O)CC(=O)C1CCCCCCC(=O)O (stereo not drawn) [Misoprostol, free acid] | 100
11 | O=C(Nc1cccc(Nc2ncc(Br)c(NCCc3cnc[nH]3)n2)c1)N1CCCC1 | 51.2
12 | CCCCCCCC(=O)c1c(O)cc(O)cc1CC(=O)OCC [ethyl (3,5-dihydroxy-2-octanoylphenyl)acetate] | 104
13 | C[n+]1ccccc1CC(=O)c1ccc(Br)cc1.[I-] [2-[2-(4-bromophenyl)-2-oxoethyl]-1-methylpyridinium iodide] | 98.7

Reference: the supplement of paper PMC7156485
